Source: PubChem BioAssay
Only some compounds are listed: those with a hit (about 2.9% of all), similar ones and a draw of the others.
ATXN2 expr inh: inhibitors of ATXN2 expression | 360,000 compounds, 0.72% hits | Potency, µM (top dose mostly 57 µM), without a hit: at the highest dose activity change, negative = inhibition, most hits filed as inhibitors | HEK-293 ATXN2-luciferase reporter, luminescence, 24 h; note: % is set by controls: 0 for no effect and ±100 for the full control effect; nearly all actives have a fitted effect of over 55% in size
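ATXN2-luciferase reporter cells (luciferase flanked by upstream and downstream ATXN2 gene portions) were treated 24 h at 37 °C with compounds at up to 57 uM. SteadyGlo luminescence gave expression; GF-AFC fluorescence gave viability.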
Nrf2 block: Nrf2 pathway inhibition; A549 ARE-Fluc reporter, luciferase luminescence, 18-24 h; Potency, µM (highest dose often 46 µM), for inactives: at the top dose activity change, negative = inhibition, most hits filed as inhibitors; 360,000 compounds, 2.1% hits; AID 504444; note: % is set by controls: 0 for no effect and ±100 for the full control effect; nearly all actives have a fitted effect of over 60% in size
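In this cell-based qHTS, ARE-driven firefly luciferase in A549 cells reports Nrf2 activity; the luminescent signal after BugLite lysis is the measured value, with a prior CellTiter-Fluor read for cell health.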
A549 viability: kills or reduces viability of A549 cells in Nrf2 counter-screen; A549 ARE-Fluc cells, CellTiter-Fluor viability, 18-24 h; Potency, µM (top dose mostly 46 µM), for inactives: at the top dose activity change, negative = cytotoxicity, actives largely listed as inhibitors; 390,000 compounds, 0.16% hits; note: % is set by controls: 0 for no effect and ±100 for the full control effect
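A549 ARE_Fluc cells in 5% FBS OPTI-MEM were exposed to compounds in concentration-response for 18-24 h at 37 deg C. Viability was read by CellTiter-Fluor fluorescence (Ex 405/Em 525) after 30 min, before the luciferase read.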
ATXN viability: reduces viability in counter-screen for ATXN expression inhibitors | Potency, µM (titrated, usually from 56.7 µM), usual class: cytotoxic | AID 651635 | 400,000 compounds, 0.49% hits | S2 cells (HEK-293 line with an ATXN2-luciferase reporter) viability, CellTiter-Fluor protease fluorescence, 24 h; note: nearly all actives have a fitted effect of over 40% in size
Nrf2 ARE act: activators of Nrf2 (ARE) signaling | AREc32 ARE-luciferase reporter (MCF7-derived line), luminescence, 24 h | Potency, µM (titrated, usually from 46.1 µM), for inactives: at the highest dose activation, hits mostly activators | 410,000 compounds, 0.31% hits | AID 624171; note: % of control where 0% means no effect; nearly all actives have a fitted effect of over 65% in size
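Each well held 1000 AREc32 cells, which were incubated with compound for 24 hr at 37 deg C after overnight attachment, and ARE reporter activity was quantified by firefly luciferase luminescence.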
An asterisk follows results filed as active; i = inactive; ? = inconclusive; . = not tested or not shown; [ ] = dose if it differs, or a comment. Calls come from the whole dose curve; as a rule, active = well fitted curve in the direction sought with a large enough effect; inconclusive = small, poorly fitted or top-dose-only effect, or another doubt; inactive = no such curve, though single readings can be large; an effect the other way counts as inactive or inconclusive. Potency is the fitted concentration of half-maximal effect.

SMILES	ATXN2 expr inh	Nrf2 block	A549 viability	ATXN viability	Nrf2 ARE act
CCOC(=O)C(=Cc1cc(=O)c(OC)co1)C(=O)OCC	?	9.2µM*	15µM*	?	-3%
CCN(CC(=O)Nc1ccccc1C(F)(F)F)C(=O)c1ccc2[nH]c3c(c2c1)CC(C)CC3 (configuration not stated)	-24%	26µM*	?	i	2%
CCCCNc1cc(C)nc(NCc2ccccc2)n1	?	18µM*	-16%	?	9%
Cc1cc(NC(=O)c2c(F)cccc2Cl)n(-c2nc3ccccc3[nH]2)n1	?	15µM*	-18%	?	-1%
Cc1ccc(NC(=O)c2ccc(Nc3c([N+](=O)[O-])cc([N+](=O)[O-])cc3[N+](=O)[O-])cc2)cc1	20µM*	-13%	-29%	.	-1%
COc1ccc(NC(=O)CCS(=O)(=O)c2nc(-c3ccc4c(c3)OCO4)cc(C(F)(F)F)n2)cc1	.	9%[9.27 µM]	-3%	.	-4%
COc1ccc(/C=C2\CCc3ccccc3C2=O)cc1Cn1cccn1	-1%	2.3µM*	-17%	i	17%
COc1cc([N+](=O)[O-])cc(/C=N/NC(=O)C(C)Nc2cccc3ccccc23)c1O (configuration not stated)	20µM*	-20%	-3%	?	0%
Cc1ccn2c(Cc3ccccc3)c(-c3ccccc3)nc2c1	36%	.	.	i	3%
CCCCN(CCCNC(=S)NCCCc1cnc[nH]1)c1ccc(Br)cn1	?	2%	2%	18µM*	5%
COc1ccc(NC(=O)CCn2c(=O)c3cccn3c3cccnc32)c(OC)c1	.	-7%	2%	.	7%
COc1ccc2cc3cc(C(=O)Nc4ccc5c(c4)OCCO5)oc3nc2c1	?	18µM*	-25%	.	2%
CCOC(=O)CN(Cc1ccccc1)C(C(=O)NC1CCCCC1)c1ccccc1 (configuration not stated)	?	4.6µM*	12µM*	?	-1%
CN1CCN(C(=O)CCN2C(=O)/C(=C\c3ccccc3F)SC2=S)CC1	0%	?	23µM*	?	17%
COc1ccc(CN(C)C(=O)c2cccc(S(=O)(=O)N3CCN(c4ccccc4)CC3)c2)c(OC)c1OC	-21%	10µM*	-20%	i	2%
O=C(CCN1CCN(C(=O)OCc2cc(Cl)cc(Cl)c2)CC1)c1ccc2[nH]c(=O)oc2c1	6%	.	.	.	.
C=CC[n+]1c(-c2ccc(Cl)cc2Cl)csc1Nc1ccc(NC(C)=O)cc1	?	12µM*	-15%	?	-2%
Cc1ccc(-c2c3c(nc4sc(C(N)=O)c(N)c24)CCCC3)o1	-6%	-17%	?	i	2%
COc1ccc(NC(=O)N2CCCc3ccccc32)cc1	0%	26%	.	i	4%
Cc1ccc(C(O)(C(=O)NN(C(=O)c2ccccc2)c2ccccc2)c2ccc(C)cc2)cc1	1%	15%	-4%	i	0%
CN(Cc1ccc(OCC(O)CN2CCCCC2)cc1)Cc1ccnc2ccccc12 (configuration not stated)	.	5.8µM*	-2%	i	5%
Cc1c(C(=O)N2CCCCC2)sc2ncnc(NCCN(C)C)c12	.	.	.	i	.
CC(C)Oc1ccccc1C1CC(=O)Nc2cc3c(cc21)OCO3 (configuration not stated)	-9%	7.3µM*	?	?	-1%
c1nc(NCCc2cnc[nH]2)c2cc(-c3ccc4c(c3)OCO4)ccc2n1	.	8%	-1%	.	.
CCOC(=O)c1cc(-c2ccc(F)cc2)n(CCC(=O)NCCc2ccc(C)cc2)c1C	.	.	?	.	5%
O=C1c2ccccc2-c2onc3c(NCCO)cc(NC4CCCCC4)c1c23	?	21µM*	?	?	-1%
CCc1nnc(SCc2cccc(Cl)c2)c2cc3sccc3n12	.	?	4%	.	11%
COc1cccc(NC(=O)C2CCN(S(=O)(=O)c3ccc4c(c3)NC(=O)C(C)S4)CC2)c1 (configuration not stated)	-33%	?	-7%	i	4%
COC(=O)C1CCN(Cc2ccc3c(c2)CN(C(=O)c2ncc(C)[nH]2)CCO3)CC1	.	.	.	i	.
O=C(Nc1ccc2c(c1)OCCO2)c1ccccn1	.	?	-5%	i	0%
